The source of these data is PubChem BioAssay (Tox21).

The structures appear in SMILES notation. Values without a mark were called inactive. Inconclusive results are not listed. The source made the active and inactive calls. Unless noted, the call rests on the fitted dose curve; in most records, active means well fitted curve in the direction sought with a large enough effect in the repeat runs; inconclusive means weak or mixed curves; inactive means no such curve, though single readings can be large; an effect the other way counts as inactive or inconclusive.

Assay [1] concerns the target Thyrotropin receptor (Homo sapiens) (UniProt P16473). Nature of the assay: qHTS assay to identify small molecule antagonists of the thyroid stimulating hormone receptor (TSHR) signaling pathway (AID 1259385; calls by dose curve; further: nearly all actives have a fitted effect of over 20% in size). In outline:
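Antagonist mode: compound-treated TSHR-expressing HEK293 cells were stimulated with 1.5 ng/mL TSH (final) in presence of Ro20-1724 for 30 min at RT. HTRF cAMP detection after 1 h; each compound tested at 15 concentrations, triplicate.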
(In general: qHTS replaces the single test concentration by a dilution series.)

Assay [2] can be described thus: qHTS assay to identify small molecule agonists of the estrogen receptor alpha (ER-alpha) signaling pathway in the presence of an antagonist - cell viability counter screen (AID 1259386).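 Further: series mostly up to about 92 µM; cells exposed to compounds for 22 h at 37 °C before the viability read; nearly all actives have a fitted effect of over 30% in size.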 In outline:
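The test measures whether compounds kill ER-alpha reporter cells (VM7Luc4E2) under antagonist co-treatment (ICI-182,780, 10.0nM). Fluorescence from CellTiter-Fluor is read after a 22hr exposure.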

The target of assay [3] is Progesterone receptor (Homo sapiens) (UniProt P06401). The experiment in a line: qHTS assay to identify small molecule agonists of the progesterone receptor (PR) signaling pathway (AID 1346784; calls by dose curve; further: nearly all actives have a fitted effect of over 30% in size). In outline: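 HEK 293T PR-UAS-bla reporter cells, 2% charcoal-stripped FBS; 6 hr settle at 37C/5% CO2, compound (DMSO) 16 hr, LiveBLAzer B/G FRET substrate 2 hr RT, fluorescence intensity read.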
Chain of Progesterone receptor (Homo sapiens) (P06401 whole entry, looked up): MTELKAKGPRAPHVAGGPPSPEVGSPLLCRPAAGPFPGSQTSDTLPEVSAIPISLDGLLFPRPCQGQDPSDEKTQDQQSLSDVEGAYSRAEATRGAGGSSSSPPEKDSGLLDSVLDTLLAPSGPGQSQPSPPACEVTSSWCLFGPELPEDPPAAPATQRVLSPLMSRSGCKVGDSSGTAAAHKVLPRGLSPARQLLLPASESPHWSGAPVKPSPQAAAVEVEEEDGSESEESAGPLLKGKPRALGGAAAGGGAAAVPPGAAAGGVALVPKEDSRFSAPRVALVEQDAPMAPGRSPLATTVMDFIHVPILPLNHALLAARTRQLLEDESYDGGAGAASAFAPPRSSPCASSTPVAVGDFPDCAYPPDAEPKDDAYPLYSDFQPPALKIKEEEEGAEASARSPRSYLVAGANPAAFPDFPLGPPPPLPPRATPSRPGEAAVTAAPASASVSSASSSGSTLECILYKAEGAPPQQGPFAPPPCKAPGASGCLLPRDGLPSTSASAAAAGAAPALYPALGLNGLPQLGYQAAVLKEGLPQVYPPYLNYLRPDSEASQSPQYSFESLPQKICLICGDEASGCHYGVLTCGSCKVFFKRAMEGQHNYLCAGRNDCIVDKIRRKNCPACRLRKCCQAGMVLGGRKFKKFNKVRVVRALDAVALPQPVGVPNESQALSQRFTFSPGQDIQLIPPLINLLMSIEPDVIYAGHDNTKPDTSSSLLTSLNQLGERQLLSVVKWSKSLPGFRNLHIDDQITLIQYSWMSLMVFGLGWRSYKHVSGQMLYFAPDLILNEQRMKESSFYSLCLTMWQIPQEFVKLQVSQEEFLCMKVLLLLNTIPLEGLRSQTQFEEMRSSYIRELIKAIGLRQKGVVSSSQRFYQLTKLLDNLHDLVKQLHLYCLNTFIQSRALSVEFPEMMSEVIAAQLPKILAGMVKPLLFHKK

Assay [4] shares this target. Nature of the assay: qHTS assay to identify small molecule antagonists of the progesterone receptor (PR) signaling pathway (AID 1346795; active means well fitted inhibition curve with a large enough effect in the signal ratio in the repeat runs, not every such curve was filed as active; the % refers to the signal ratio). In outline:
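Beta-lactamase reporter, HEK293T PR-UAS-bla line; 2% charcoal-stripped FBS; 6 hr pre-incubation, 37C/5% CO2. Compound + R5020 1 nM final, 16 hr. LiveBLAzer B/G FRET substrate, 2 hr RT; fluorescence intensity read.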

Assay [5] is described as follows: qHTS assay to identify small molecule antagonists of the progesterone receptor (PR) signaling pathway - cell viability counter screen (AID 1346798). Further: nearly all actives have a fitted effect of over 50% in size. Further: potency means the concentration at half of the fitted maximal effect. In outline:
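Luminescence readout (CellTiter-Glo, 30 min, RT) of viability in PR-UAS-bla HEK293T cells exposed to compound and R5020 agonist for 16 hr at 37C, 5% CO2; run in the same wells as the beta-lactamase reporter read.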

Assay [6] can be described thus: qHTS assay to identify small molecule agonists of the progesterone receptor (PR) signaling pathway - cell viability counter screen (AID 1346799; calls by dose curve; further: nearly all actives have a fitted effect of over 45% in size; further: potency means the concentration at half of the fitted maximal effect). A digest of the protocol: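 HEK293T PR-UAS-bla, 3,000 cells/well, 2% charcoal-stripped FBS; 6 h settle, compound 16 h at 37C/5% CO2; LiveBLAzer 2 h RT, then CellTiter-Glo 30 min RT, luminescence read.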
Assay [7] is described as follows: qHTS assay to identify small molecule antagonists of the TGF-beta/Smad signaling pathway - cell viability counter screen (AID 1346824). Further: nearly all actives have a fitted effect of over 50% in size. In outline:
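Cytotoxicity counter-screen run in the same wells as the beta-lactamase Smad reporter read: CellTiter-Glo luminescence after 30 min at room temperature. HEK 293T SBE-bla cells had 5 hr compound exposure at 37 C with TGF-beta1 (0.25 ng/mL stock).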

Assay [8] in a line: qHTS assay to identify small molecule agonists of the TGF-beta/Smad signaling pathway - cell viability counter screen (AID 1346829). Further: top concentration of the series differs between compounds; nearly all actives have a fitted effect of over 45% in size. A digest of the protocol: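 Compound-treated SBE-bla HEK 293T cells (5 hr, 37 C) were assessed for viability with CellTiter-Glo in parallel with the reporter read.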
The nature of assay [9]: qHTS assay to identify small molecule agonists of the TGF-beta/Smad signaling pathway (AID 1346859; active means well fitted activation curve with a large enough effect in the signal ratio in the repeat runs, not every such curve was filed as active; the % refers to the signal ratio; further: series mostly up to about 77 µM). A digest of the protocol: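 Read-out: fluorescence at 460 and 530 nm (405 nm excitation) after a 2 hr room-temperature incubation with beta-lactamase FRET substrate. SBE-bla HEK 293T cells had been treated with test compounds for 5 hr at 37 C.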
In assay [10] the target is Thyrotropin-releasing hormone receptor (Homo sapiens) (UniProt P34981). Nature of the assay: qHTS assay to identify small molecule antagonists of the thyrotropin-releasing hormone receptor (TRHR) signaling pathway (AID 1346877; active means well fitted inhibition curve with a large enough effect in the repeat runs, not every such curve was filed as active; further: series mostly up to about 51 µM). A digest of the protocol:
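Overnight-plated (18 h, 37 °C) HEK293 cells expressing TRHR were dye-loaded 2 h, treated with compound, then stimulated with TRH at 1 nM final. Fluorescence intensity was captured every second for 3 min.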

For assay [11] the target is unchanged. Nature of the assay: qHTS assay to identify small molecule agonists of the thyrotropin-releasing hormone receptor (TRHR) signaling pathway (AID 1346891; calls by dose curve;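 further: HEK293 cells expressing TRHR with calcium dye readout; series mostly up to about 58 µM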). In outline:
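HEK293/TRHR cells, 1500 per well, 18 h 37 °C; Ca dye 2 h 37 °C; pin-tool compound addition (agonist mode); kinetic fluorescence 3 min, 1 s reads; 15 concentrations, triplicate.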

Assay [12] in a line: Human pregnane X receptor (PXR) small molecule agonists, qHTS cell viability counter screen (AID 1346977). Further: nearly all actives have a fitted effect of over 50% in size. In outline: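 Fluorescence read-out (CellTiter-Fluor) of viability in PXR-Luc HepG2 cells, multiplexed with the luciferase agonist read. Compounds in DMSO added after 5hr plating; 24hr total exposure at 37C, 5% CO2.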
A short description of assay [13]: Caspase-3/7 induction in HepG2 cells by small molecules, qHTS assay (AID 1346978). Further: nearly all actives have a fitted effect of over 15% in size. A digest of the protocol:
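Caspase-3/7 induction was measured by Caspase-Glo 3/7 luminescence (30 min, room temperature) after a 17 hr compound exposure of wild-type HepG2 cells seeded at 2,000 per well and pre-incubated 5 hr.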

Assay [14] can be described thus: Caspase-3/7 induction in CHO-K1 cells by small molecules, qHTS cell viability counter screen (AID 1346979). Further: nearly all actives have a fitted effect of over 35% in size. A digest of the protocol:
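CHO-K1 wt, 1,500 cells/well; 5hr pre-incubation 37C/5% CO2; compound pin transfer (DMSO); 16hr exposure; CellTiter-Fluor added, 1hr, fluorescence read.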

Assay [15] can be described thus: Caspase-3/7 induction in CHO-K1 cells by small molecules, qHTS assay (AID 1346980). Further: nearly all actives have a fitted effect of over 15% in size. A digest of the protocol:
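Luminescent Caspase-Glo 3/7 read (30min, room temperature) quantified apoptosis induction. Cells were wild-type CHO-K1, treated with compound for 17hr at 37 C and 5% CO2.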

Assay [16] is described as follows: Caspase-3/7 induction in HepG2 cells by small molecules, qHTS cell viability counter screen (AID 1346981). Further: series mostly up to about 92 µM; nearly all actives have a fitted effect of over 30% in size. In outline:
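Treatment of HepG2 cells with DMSO-delivered compounds ran 16 hr at 37 C following a 5-hr pre-incubation of 2,000 cells/well. CellTiter-Fluor fluorescence, read after 1 hr, served as the viability measure in a qHTS format.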

Assay [17] has as its target Nuclear receptor subfamily 1 group I member 2 (Homo sapiens) (UniProt O75469). The experiment in a line: Human pregnane X receptor (PXR) small molecule agonists, qHTS assay (AID 1346982). Further: nearly all actives have a fitted effect of over 35% in size. Further: potency means the concentration at half of the fitted maximal effect. A digest of the protocol:
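Stable HepG2 line reporting PXR-mediated CYP3A4 expression via luciferase. Treatment: 24 hr with compounds in DMSO at 37 C. Detection: ONE-Glo luminescence.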

For assay [18], the target named is Nuclear receptor subfamily 1 group I member 2 (Rattus norvegicus) (UniProt Q9R1A7). Nature of the assay: Rat pregnane X receptor (rPXR) activation by small molecules, qHTS assay (AID 1346983). Further: nearly all actives have a fitted effect of over 20% in size. To be noted: rPXR luciferase reporter cells, One-Glo luminescence, 24 h; max activation: hits give high values. A digest of the protocol:
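Luminescent readout (One-Glo luciferase, 30 min room temperature) followed 24 hr compound treatment at 37 C of rPXR cells plated 2,000 per well and preincubated 5hr; qHTS format with compounds delivered in DMSO.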

In assay [19] the target is Nuclear receptor subfamily 1 group I member 2 (Homo sapiens) (UniProt O75469). Nature of the assay: CYP3A4 induction through human pregnane X receptor (PXR) by small molecules, qHTS assay (AID 1346984). Further: nearly all actives have a fitted effect of over 40% in size. Further: potency means the concentration at half of the fitted maximal effect. A digest of the protocol: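 After 24 h at 37C with compound, DPX-2 cells (HepG2, co-transfected PXR response element and CYP3A4 promoter-luciferase) got 3uM final P450-Glo Luciferin-IPA for 3 h; One-Glo luminescence followed.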
Chain of Nuclear receptor subfamily 1 group I member 2 (Homo sapiens) (O75469 whole entry, looked up): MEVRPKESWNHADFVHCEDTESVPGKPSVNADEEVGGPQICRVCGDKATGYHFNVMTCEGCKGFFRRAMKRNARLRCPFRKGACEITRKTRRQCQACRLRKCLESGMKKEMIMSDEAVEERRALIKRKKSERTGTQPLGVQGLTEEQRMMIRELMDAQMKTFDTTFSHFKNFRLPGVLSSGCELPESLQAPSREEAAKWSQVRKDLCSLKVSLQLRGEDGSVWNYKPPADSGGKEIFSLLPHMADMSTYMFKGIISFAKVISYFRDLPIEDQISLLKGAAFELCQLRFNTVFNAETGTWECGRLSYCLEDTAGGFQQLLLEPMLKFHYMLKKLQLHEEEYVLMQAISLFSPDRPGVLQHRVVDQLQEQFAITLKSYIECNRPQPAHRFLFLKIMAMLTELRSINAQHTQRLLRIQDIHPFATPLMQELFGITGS

Assay [20] has the same target. Nature of the assay: Human pregnane X receptor (PXR) activation by small molecules, qHTS assay (AID 1346985). Further: nearly all actives have a fitted effect of over 40% in size. Further: potency means the concentration at half of the fitted maximal effect. In outline:
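DPX-2 cells (HepG2 co-transfected with a PXR response element and a CYP3A4-promoter luciferase construct) were seeded at 2,000 per well, rested 5 hr at 37C, then exposed to DMSO-dissolved compounds for 24 hr. Activation was read as luciferase luminescence.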
On the % scale 0 is the no-effect control and ±100 the full control effect.

Chain of Thyrotropin-releasing hormone receptor (Homo sapiens) (P34981 whole entry, looked up): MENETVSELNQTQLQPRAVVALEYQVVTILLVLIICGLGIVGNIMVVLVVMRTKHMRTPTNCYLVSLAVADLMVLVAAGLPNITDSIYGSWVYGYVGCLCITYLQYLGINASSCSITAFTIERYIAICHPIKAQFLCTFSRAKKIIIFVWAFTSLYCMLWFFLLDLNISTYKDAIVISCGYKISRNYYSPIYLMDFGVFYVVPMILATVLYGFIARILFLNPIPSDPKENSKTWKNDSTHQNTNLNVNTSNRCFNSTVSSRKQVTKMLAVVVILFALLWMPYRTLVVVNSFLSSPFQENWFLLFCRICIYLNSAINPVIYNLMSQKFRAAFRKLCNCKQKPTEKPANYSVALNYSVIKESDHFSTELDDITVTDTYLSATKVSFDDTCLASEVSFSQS
Chain of Thyrotropin receptor (Homo sapiens) (P16473 whole entry, looked up): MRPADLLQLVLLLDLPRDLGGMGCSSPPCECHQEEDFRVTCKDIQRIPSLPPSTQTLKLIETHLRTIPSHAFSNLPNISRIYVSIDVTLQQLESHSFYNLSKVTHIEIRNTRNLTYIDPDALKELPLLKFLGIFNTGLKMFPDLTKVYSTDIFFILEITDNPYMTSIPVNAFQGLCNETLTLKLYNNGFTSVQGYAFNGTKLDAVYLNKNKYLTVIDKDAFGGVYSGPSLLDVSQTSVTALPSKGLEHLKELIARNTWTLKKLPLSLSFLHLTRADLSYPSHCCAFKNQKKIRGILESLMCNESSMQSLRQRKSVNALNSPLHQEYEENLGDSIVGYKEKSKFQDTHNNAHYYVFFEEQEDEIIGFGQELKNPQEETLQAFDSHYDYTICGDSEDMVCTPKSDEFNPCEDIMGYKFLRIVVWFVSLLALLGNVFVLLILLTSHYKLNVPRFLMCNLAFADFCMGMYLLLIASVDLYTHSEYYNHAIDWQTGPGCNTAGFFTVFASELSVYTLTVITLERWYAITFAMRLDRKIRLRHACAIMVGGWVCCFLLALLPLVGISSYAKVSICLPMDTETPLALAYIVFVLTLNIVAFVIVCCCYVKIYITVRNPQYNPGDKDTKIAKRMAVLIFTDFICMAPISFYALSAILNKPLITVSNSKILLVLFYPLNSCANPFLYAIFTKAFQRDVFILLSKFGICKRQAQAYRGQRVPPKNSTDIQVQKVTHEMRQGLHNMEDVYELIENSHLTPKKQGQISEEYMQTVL
Chain of Nuclear receptor subfamily 1 group I member 2 (Rattus norvegicus) (Q9R1A7 whole entry, looked up): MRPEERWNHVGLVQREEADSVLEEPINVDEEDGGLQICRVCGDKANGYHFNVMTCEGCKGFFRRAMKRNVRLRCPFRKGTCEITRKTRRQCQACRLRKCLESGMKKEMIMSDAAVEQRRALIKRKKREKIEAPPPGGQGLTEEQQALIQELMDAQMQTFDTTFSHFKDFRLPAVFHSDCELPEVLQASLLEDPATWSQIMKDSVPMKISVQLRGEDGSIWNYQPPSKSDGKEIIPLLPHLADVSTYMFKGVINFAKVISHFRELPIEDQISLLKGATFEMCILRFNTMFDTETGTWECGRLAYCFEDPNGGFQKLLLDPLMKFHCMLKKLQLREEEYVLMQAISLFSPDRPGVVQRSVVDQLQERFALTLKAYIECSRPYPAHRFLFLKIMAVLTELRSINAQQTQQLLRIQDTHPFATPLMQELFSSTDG

Turning to `O=CNNC=O`, the Potency result in assay [1], in assay [2], in assay [3], in assay [4], in assay [5] and in [6] was “inactive” throughout. The Potency entry in assay [8], in [9], in assay [12], in [13], in [14] and in assay [16] was “inactive” throughout. The Potency result in assay [17] was “inactive”. Also, the result in assay [7], in [10], in assay [11] and in assay [15] was inactive.
As to `BrC(Br)C(Br)Br`, the Potency entry in assay [1], in [2], in assay [3], in assay [4], in assay [5] and in [6] was “inactive” each time. Besides, the Potency result in assay [8], in [9], in assay [12], in assay [13], in assay [14] and in [16] was “inactive” in each case. For the same compound, the Potency entry in [17] is “inactive”. Also, the outcome in assay [7], in [10], in [11] and in assay [15] was inactive.
For `CCCCCCCCCCCCCC(=O)OCC(O)CO` (stereo not given), the Potency entry in assay [1], in assay [2], in assay [3], in assay [4], in assay [5] and in [6] was “inactive” in each case. The Potency entry in assay [8], in assay [9], in assay [12], in assay [13], in [14] and in assay [16] was “inactive” throughout. The Potency result in [17] is “inactive”. Also, the result in assay [7] and in assay [15] was inactive.
Turning to `CCN(CC)CCOc1ccccc1C(=O)CCc1ccccc1`, the Potency entry in assay [1], in assay [2], in assay [3], in assay [4], in assay [8] and in [9] was “inactive” throughout. Further, the Potency entry in [13] and in assay [16] was “inactive” throughout. Moreover, the Potency was 11.9 µM (active) in assay [5]; 9.44 µM (active) in assay [6]; 26.6 µM (active) in assay [17]; 14.1 µM (active) in assay [19]; 15.8 µM (active) in [20]. The call in [7], in assay [10], in assay [11] and in assay [15] was inactive. Moreover, in [18], the max activation was 4.09%.
Regarding `O=C(Nc1ccc(C(=O)O)c(O)c1)c1ccccc1`, the Potency entry in [1], in assay [2], in [3], in assay [4], in assay [5] and in assay [6] was “inactive” in each case. Also, the Potency result in assay [8], in [9], in assay [12], in [13], in [14] and in assay [16] was “inactive” each time. Besides, the Potency result in [17], in assay [19] and in assay [20] was “inactive” in each case. The compound was classed as inactive in assay [7], in [10], in assay [11] and in [15]. In addition, in [18], the max activation is -2.23%.
Consider `O=[N+]([O-])c1ccc2ncccc2c1`, for which the Potency result in assay [1], in assay [2], in assay [3], in [4], in [5] and in assay [6] was “inactive” throughout. Further, the Potency entry in assay [8], in [9], in assay [12], in assay [13], in [14] and in [16] was “inactive” throughout. Moreover, the result in [7], in assay [10], in [11] and in assay [15] was inactive.
Consider `CC/C=C\C/C=C\C/C=C\CCCCCCCC(=O)OCC`, for which the Potency entry in [1], in assay [2], in [3], in [4], in assay [5] and in assay [6] was “inactive” throughout. Also, the Potency entry in assay [8], in assay [9], in assay [12], in assay [13] and in assay [16] was “inactive” throughout. Also, the compound was classed as inactive in [7], in assay [10] and in [11].
For the compound `CCN(CC)C(=O)N1CCN(C)CC1`, the Potency result in assay [1], in assay [2], in [3], in [4], in assay [5] and in assay [6] was “inactive” in each case. For the same compound, the Potency entry in assay [8], in [9], in [12], in [13], in assay [14] and in assay [16] was “inactive” throughout. The Potency entry in assay [17], in assay [19] and in assay [20] was “inactive” each time. Also, the outcome in assay [7] and in [15] was inactive. For the same compound, the max activation in assay [18] was -2.03%.
